Laboratory results as given in PubChem BioAssay AID1159580 (chemical genetic matrix, 2015).
Values joined by “and” are separate entries in the source; they are usually repeats but may differ in a detail not shown here. Equal entries are not always repeated. The campaign covered roughly 5,500 compounds. About 2,000 (36%) were called active. Not shown: some 18% with an inconclusive outcome. No stated cut-off is given here; in the data, active means normalized growth mostly below about 0.91 (no sharp cut-off); inconclusive means no clear call, values can overlap the other calls; inactive means mostly above about 0.92. The list shows a part of the results.

Assay: chemical genetic growth profiling, strain panel (AID 1159580);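 further: tested at 20 µM; growth read once vehicle control cultures reached saturation at 30 °C; 1 = growth at the plate median or of vehicle wells; lower values mean less growth of the strain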
Settings: S. cerevisiae deletion strains, growth OD

Measured: normalized growth

C[C@@H]1CC[C@@]2(OC1)OC1C(O)C3C4CC[C@H]5C[C@H](O[C@@H]6O[C@H](CO)[C@H](O[C@@H]7O[C@H](CO)[C@@H](O)[C@H](O[C@@H]8OC[C@@H](O)[C@H](O)[C@H]8O)[C@H]7O[C@@H]7O[C@H](CO)[C@H](O)[C@H](O[C@@H]8O[C@H](CO)[C@@H](O)[C@H](O)[C@H]8O)[C@H]7O)[C@H](O)[C@H]6O)[C@H](O)C[C@]5(C)C4CC[C@]3(C)C1[C@@H]2C (stereo partly specified)
active: locus YAL013W, strain DEP1, hits give low values 0.0526 | locus YBR021W, strain FUR4, hits give low values 0.0876 | locus YBR229C, strain ROT2, hits give low values 0.0499 | locus YCL029C, strain bik1, hits give low values 0.0554 | locus YDL035C, strain GPR1, hits give low values 0.0509 | locus YDL074C, strain BRE1, hits give low values 0.0891 | locus YDL101C, strain DUN1, hits give low values 0.0606 | locus YDL185W, strain tfp1, hits give low values 0.0577 | locus YDL192W, strain arf1, hits give low values 0.0632 | locus YDR101C, strain arx1, hits give low values 0.0567 | locus YDR137W, strain rgp1, hits give low values 0.509 | locus YDR150W, strain NUM1, hits give low values 0.0485 | locus YDR159W, strain sac3, hits give low values 0.84 | locus YDR162C, strain NBP2, hits give low values 0.0515 | locus YDR195W, strain ref2 0.61 | locus YDR318W, strain mcm21, hits give low values 0.0561 | locus YDR335W, strain msn5, hits give low values 0.907 | locus YDR388W, hits give low values 0.0552 | locus YDR502C, strain sam2, hits give low values 0.0624 | locus YER110C, hits give low values 0.0702 | locus YER111C, strain swi4, hits give low values 0.642 | locus YER155C, strain BEM2, hits give low values 0.0639 | locus YER167W, strain BCK2, hits give low values 0.0533 | locus YGL078C, strain dbp3, hits give low values 0.0574 | locus YGL086W, strain mad1, hits give low values 0.0591 | locus YGL167C, strain pmr1, hits give low values 0.749 | locus YGL240W, strain doc1, hits give low values 0.846 | locus YGL248W, strain PDE1, hits give low values 0.0484 | locus YGR078C, strain PAC10, hits give low values 0.0519 | locus YGR135W, strain pre9, hits give low values 0.0583 | locus YGR252W, strain gcn5, hits give low values 0.173 | locus YHR030C, strain SLT2, hits give low values 0.0897 | locus YHR079C, strain IRE1 (second series), hits give low values 0.0526 | locus YHR079C, strain IRE1, hits give low values 0.12 | locus YHR094C, strain hxt1, hits give low values 0.0539 | locus YHR129C, strain ARP1, hits give low values 0.0547 | locus YHR200W, strain rpn10, hits give low values 0.0577 | locus YIL066C, strain RNR3, hits give low values 0.0505 | locus YIL073C, strain SPO22, hits give low values 0.119 | locus YIL125W, strain kgd1, hits give low values 0.0532 | locus YIR030C, strain dcg1, hits give low values 0.054 | locus YJL095W, strain BCK1, hits give low values 0.059 and 0.105 | locus YJL134W, strain LCB3, hits give low values 0.0488 | locus YJL168C, strain set2, hits give low values 0.0534 | locus YJL187C, strain SWE1 (second series), hits give low values 0.0518
inactive: locus YAL021C, strain ccr4, hits give low values 0.988 | locus YAL026C, strain drs2, hits give low values 1.01 | locus YAL030W, strain snc1, hits give low values 1.02 | locus YBL061C, strain skt5, hits give low values 1.01 | locus YBR009C, strain hhf1, hits give low values 0.942 | locus YBR023C, strain chs3, hits give low values 1.01 | locus YBR171W, strain sec66, hits give low values 0.986 | locus YBR231C, strain swc5, hits give low values 0.99 | locus YBR279W, strain paf1, hits give low values 1.02 | locus YCL011C, strain gbp2, hits give low values 0.986 | locus YCL016C, strain dcc1, hits give low values 0.995 | locus YCL061C, strain MRC1, hits give low values 0.999 | locus YCL069W, strain vba3, hits give low values 1.02 | locus YCR088W, strain abp1, hits give low values 1.01 | locus YDL005C, strain med2, hits give low values 1.06 | locus YDL040C, strain nat1, hits give low values 1.02 | locus YDR001C, strain nth1, hits give low values 1.02 | locus YDR069C, strain doa4, hits give low values 1.03 | locus YDR297W, strain sur2, hits give low values 1.02 | locus YDR334W, strain swr1, hits give low values 1.02 | locus YDR392W, strain spt3, hits give low values 0.919 | locus YEL003W, strain gim4, hits give low values 1 | locus YEL037C, strain rad23, hits give low values 1.02 | locus YEL061C, strain CIN8 (second series), hits give low values 0.999 | locus YER015W, strain faa2, hits give low values 1.02 | locus YER016W, strain bim1, hits give low values 0.977 | locus YER155C, strain BEM2 (second series), hits give low values 1.01 | locus YFR010W, strain ubp6, hits give low values 1.01 | locus YGL173C, strain kem1, hits give low values 1 | locus YGL227W, strain vid30, hits give low values 1.03 | locus YGL253W, strain hxk2, hits give low values 1.02 | locus YHR013C, strain ard1, hits give low values 1.03 | locus YHR027C, strain rpn1, hits give low values 1.02 | locus YHR142W, strain chs7, hits give low values 0.876 | locus YJL092W, strain hpr5, hits give low values 1.01 | locus YJL095W, strain BCK1 (second series), hits give low values 1.01 | locus YJL115W, strain asf1, hits give low values 1.03 | locus YJL129C, strain trk1, hits give low values 0.944 | locus YJL154C, strain vps35, hits give low values 1.01 | locus YJL164C, strain tpk1, hits give low values 0.933 | locus YJL166W, strain qcr8, hits give low values 0.969
